# According to PubChem BioAssay AID1508600 (Functional Genomics Laboratory (NCATS/FGL), 2020):
# The campaign covered roughly 53,000 sequences. About 3,700 (7%) were called active. This excerpt belongs to a sample that is enriched for actives. Values without a mark were called inactive.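 How the source made its calls: active means gene knockdowns whose robust z-score for IL-1 alpha signal is at least 2 or at most -2, so actives lie on both sides; inactive means the rest.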
# Experiment: Components of the Cytosolic LPS Sensing Pathway: Gene Identification via Genome-wide siRNA Screen;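 further: robust z of the log signal after scaling to non-targeting control siRNA wells of the plate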
# Conditions: RAW264.7 macrophages, IL-1a HTRF, actives lie on both sides, screened at 100 nM (by protocol), cells primed 5 h with Pam3CSK4 first
# Outline: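 Read-out: IL-1a HTRF on supernatant, divided by plate negative-control median ×100, log-transformed and converted to robust z-score. Cells were RAW264.7 given 100 nM siRNA, Pam3CSK4-primed 5 hours, then LipidA-transfected 24 hour.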
row,Sequence,z-score
1,GCAUUGUGCUUUUGACAACTT against Abca15,-0.173
2,GGUAAUGAGACGCGGUUUATT against Ina,0.202
3,CCAGAAACGAUGCAUUCAUTT against Olfr124,2 (active)
4,CCAGUCAAAUAUCCAUUAGTT against Scgb2b26,-2.28 (active)
5,GGACGUGAAGUGAAGUCAUTT against 1810009N02Rik,-0.626
6,GGACAGGAAGGUCAUCCCUTT against Sntb2,-0.568
7,GCGACUUUAGCUAAACAUGTT against Kcns2,1.79
8,GGCAUGGCUGGCAAAAACATT against Ppp1r15a,-1.85
9,GGCAAGACUAUGAAUAUAATT against Ufsp2,-0.486
10,CGAGGACUACUAGAAGAAATT against Trpc1,2.36 (active)
11,GGCAAUUCUGAAGAAACCATT against Ogn,-2.23 (active)
12,GAGAAACCUGCCUCAUCUCTT against Spata3,-0.0842
13,GCAUCCUGAGUCCGUAUCCTT against Rbm11,1.37
14,CCAUCGACUGUUUCAUCCUTT against Olfr987,-0.915
15,GCUUGCUAAGAUUGAGUAUTT against Cerkl,-0.928
16,GGAAAUGUCAUGACCUUGATT against Tnfaip6,-1.89
17,GGAUUAAAGGCCAUAAGGATT against Zfp747,-0.813
18,GGAAAUGAAGAGUGUUGAATT against Slc7a3,-0.4
19,GCUACUCUUAUUCUACUUCTT against Slc29a3,0.145
20,GCAUCAUCGUGGGAAACCUTT against Olfr1284,0.331
21,GCUGGACCUUCAUGUAAUATT against Pcsk1,-0.234
22,GCGAAUUGGAACAGCUGACTT against Sh3glb1,-0.982

row,Sequence,z-score
1,GGAGUACAUGACCACAGAUTT against Lncpint,-2.06 (active)
2,GGAGAAUAAUAAGCUGGAATT against Hap1,0.12
3,GGUUGAAGGAGUGUUUUAUTT against Rtcb,2.09 (active)
4,AACACGGCUCUAGCCAAUCTT against Ypel4,-1.25
5,GGGUCAAGGUAGUAGUACCTT against Tob1,0.275
6,GCCGUUGCCUUUCAAGGGATT against Inhbe,-0.112
7,GCUUUACGAUACUCCAUAUTT against Shd,-0.506
8,CCUAUGUGCGUUCCAAGCATT against Eif5b,-0.432
9,GGUGACUGUCCUGAACUAUTT against Prr5l,1.7
10,GGUUAGAAAACAAUAUCAGTT against 9530053A07Rik,0.88
11,GGACAUUGACCUGUUCGGCTT against Eef1d,0.952
12,CCUCUGGAUCUACGAGCUGTT against Odf4,-0.00669
13,GUCACAAGCUGUCCAACAATT against Ndufa7,-2.25 (active)
14,GGAAAAGUGGUGAACGACATT against Tm4sf4,0.798
15,GGGCCUUGUUUUAGGAAUUTT against Lap3,2.2 (active)
16,GAAAUUAGAACAACUUUGGTT against 3830403N18Rik,0.442
17,GGAACCUUCUCCAAAGCAATT against Rpgrip1,-2.45 (active)
18,CGAAUUAUGGCACCGUCAATT against P2rx7,-0.647
19,GGCUUAUGUUUGCUUUGUUTT against Piwil1,0.0916
20,GGGAUGUUUAGGUCACCUUTT against 4933434M16Rik,-2.35 (active)
21,GGAUUUCAUUAUCCUGUUUTT against Zfp608,-1.19
22,UAGGAGAUAUCUGCUACCGTT against Fbxw16,-2.53 (active)

row,Sequence,z-score
1,GGAUCAUCACUACUACAAUTT against 4932415M13Rik,2.37 (active)
2,GGAAGUAUUGACGAGUGGGTT against Orai3,0.0813
3,GGAAAAACUGGUCUAUCAATT against Polr3f,1.47
4,GGCCUUUGCACGUGGAUUGTT against Zfp420,-0.221
5,GGAGAUGCGAGUACAACUGTT against Ermn,0.479
6,CCUAUGUUUGGUGAUUAUGTT against Alg6,0.264
7,GUUUUGUUUCAGAGCAGAATT against Olfr900,-0.134
8,GGAAGAGCUUUCUGGAAAUTT against Ndrg2,0.226
9,GGAUGCAGAAGCAACUUAATT against AA986860,1.91
10,CCCAUGUUUAUGUUGCUGATT against Olfr467,0.251
11,GGAGUCCAAGUUUAAGGAATT against 4930522H14Rik,-1.65
12,GGUGUUCAAAAAGUUUAACTT against Zswim1,1.02
13,GCCCUCAUCAGAAGAAACUTT against Cox7b2,0.864
14,GGCAAUAACAUUCGGUAUUTT against Snrpd1,-2.29 (active)
15,GGUACCGGAGUCUGAAACATT against Drp2,-2.53 (active)
16,CCUUUACACCACUCUAUUUTT against Adgb,-0.795
17,CGAGUUUGUAAUGAUGCUATT against Cabp4,2.51 (active)
18,CCGUAGCGAGACUUACAUCTT against Asic3,1.88
19,GGAUUUAAAUCACCUGUAATT against Tdpoz1,-0.864
20,CGACAUUUUACUAAGAGAUTT against Idnk,-0.895
21,GGUGUCUUAUGAGCAAUAUTT against Pdcd6,-1.12
22,CCAUAGUAUUGAUGUCUGCTT against Nat8f2,0.363

row,Sequence,z-score
1,GGCCUUCAUGGAUUAUACCTT against Serpinb9,2.09 (active)
2,GGAACAGAGCCUUUCUCAGTT against Rnf183,-0.153
3,GCAUAGAUUGAUGGCUAAUTT against Chd8,1.18
4,GCAAUACUAUUCAGUCCAUTT against Gnai3,-2.45 (active)
5,GGCCUGUGGAAGAAAUACGTT against Pdhb,1.82
6,CCCAGAGCAUUCCUAUUACTT against Klrg2,-2.84 (active)
7,CCGAGUCUUGAACUAGGCATT against Six2,-2.01 (active)
8,CCUGUGUCAAUCCUGUGCATT against Ifitm7,0.0113
9,CGCAGUUAUAUUCCACCACTT against Slain1,-0.317
10,GGUUCUAUGUUGACAAUCATT against Osgin2,0.621
11,CGUAGACUCCAAGCUCAAUTT against Ddx54,-1.31
12,GGAUGAAGUGUGUUUUGGCTT against Sim1,0.95
13,GGUGUUGAGAAGAAAAAUATT against Spz1,1.68
14,GGAGAAAAUAAGCUGGUAGTT against Slc35f1,3.42 (active)
15,GGAGACAAUGGACAAGAAGTT against Dnal4,0.272
16,GGUUAUUCAAAAAUGCAACTT against Rcor1,-0.559
17,GGUGAAGAAGAGUCUCAAATT against Mrnip,1.6
18,GCUAUAGACAAGGAGAGUATT against Galnt6,0.62
19,AGUGAACAUCGAUCGCAUGTT against Gng8,0.937
20,GCCAUCAAUGAUGUGCUCUTT against Zswim5,-0.186
21,GGCCUUCACGUCUGGAAAUTT against Cnot10,-0.163
22,GGCUAAGACUAUGUUGUAATT against Smcp,-1.48

row,Sequence,z-score
1,GGCCUUAUCGGCAGAUAUUTT against Tmem44,-1.24
2,CCUGGUAACCUGCUAAAAGTT against Gm5124,1.24
3,GGUCUUCAUGAAAACCCUCTT against Polr2d,-0.967
4,GGAUUGAAAGCUACUCGUGTT against Maf1,0.533
5,GGGCAAUCUGCUAUUCUCUTT against Pheta2,0.18
6,GGUGUAAUUGGGAAAAUUCTT against Inpp5f,-1.17
7,GCAGCUCCCAAUCUCACUUTT against Ankrd34a,0.171
8,GGACAAUGGGAGCUAUCGATT against Gpld1,-1.73
9,GGAGAUUUACUGCUCGCUGTT against Pik3r6,0.0343
10,CGAUUUUACCAACCGCUGCTT against Chtf18,0.702
11,CCUGCUCAGGACGACUUUUTT against Defa20,-1.63
12,GGGAAUGGCUUGAUUCUGUTT against Olfr609,0.514
13,GGAUUUUGUUCUUACAGUUTT against Nfia,2.8 (active)
14,GCAGUGUAUACCUGGGCUATT against 1700001C19Rik,0.388
15,GGUGCUGAAGAUGCUGACGTT against Zfp503,-1.46
16,GCAAGUUAAGGAUAUCAUGTT against Katna1,1.2
17,GGAAAAAUUCGAGGGACUGTT against Rcan2,1.12
18,CCAUGAAUAGCAUCUUUGCTT against Adamtsl2,-0.25
19,GGCCUUCUAAAGCUGUGAUTT against 6330403K07Rik,-2.7 (active)
